# Article PMC11062922 (Nature Chemical Biology, 2023)
# Like-named read-outs stand apart in the source and are kept apart here.
# Experiments:
# [1] = test system: PRKD3; details: read-out: apparent Kd, n = 1
# [2] = biological target: Q6ZSR9 (human, UniProt Q6ZSR9); details: read-out: apparent Kd, n = 1
# Sequence of Q6ZSR9 (Q6ZSR9 whole entry, looked up): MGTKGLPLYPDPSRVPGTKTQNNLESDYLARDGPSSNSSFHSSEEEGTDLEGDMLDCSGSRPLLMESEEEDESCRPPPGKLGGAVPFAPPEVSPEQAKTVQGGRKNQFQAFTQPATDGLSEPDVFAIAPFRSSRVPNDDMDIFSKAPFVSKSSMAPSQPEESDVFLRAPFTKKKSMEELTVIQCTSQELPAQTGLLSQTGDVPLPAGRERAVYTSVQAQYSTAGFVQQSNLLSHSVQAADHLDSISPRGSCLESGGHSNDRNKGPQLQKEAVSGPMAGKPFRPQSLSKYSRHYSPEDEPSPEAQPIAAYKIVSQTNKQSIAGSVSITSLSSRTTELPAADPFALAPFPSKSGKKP
substance,measurement,setting,value
Lestaurtinib,potency estimated from few doses,"[1]; compound concentrations:100 nM and 1000 nM (sheet 'Lestaurtinib' of Supplementary Table 1),run:Lestaurtinib_02766_R2,Plate:MR027",74.6 nM
same,potency estimated from few doses,"[1]; compound concentrations:100 nM and 1000 nM (sheet 'Lestaurtinib' of Supplementary Table 1),run:Lestaurtinib_02768_R3,Plate:MR028",59.1 nM
same,potency estimated from few doses,"[1]; compound concentrations:100 nM and 1000 nM (sheet 'Lestaurtinib' of Supplementary Table 1),run:Lestaurtinib_02795_R2,Plate:MR022",79.8 nM
same,potency estimated from few doses,"[1]; compound concentrations:100 nM and 1000 nM (sheet 'Lestaurtinib' of Supplementary Table 1),run:Lestaurtinib_02802_R1,Plate:MR029",83.1 nM
same,potency estimated from few doses,"[1]; compound concentrations:100 nM and 1000 nM (sheet 'Lestaurtinib' of Supplementary Table 1),run:Lestaurtinib_02802_R3,Plate:MR029",82.7 nM
same,potency estimated from few doses,"[1]; compound concentrations:100 nM and 1000 nM (sheet 'Lestaurtinib' of Supplementary Table 1),run:Lestaurtinib_02896_R1,Plate:MR030",61.8 nM
same,potency estimated from few doses,"[1]; compound concentrations:100 nM and 1000 nM (sheet 'Lestaurtinib' of Supplementary Table 1),run:Lestaurtinib_02896_R2,Plate:MR030",80.6 nM
same,potency estimated from few doses,"[1]; compound concentrations:100 nM and 1000 nM (sheet 'Lestaurtinib' of Supplementary Table 1),run:Lestaurtinib_02896_R3,Plate:MR030",92.2 nM
same,potency estimated from few doses,"[1]; compound concentrations:100 nM and 1000 nM (sheet 'Lestaurtinib' of Supplementary Table 1),run:Lestaurtinib_03172_R3,Plate:MR031",90.1 nM
same,potency estimated from few doses,"[1]; compound concentrations:100 nM and 1000 nM (sheet 'Lestaurtinib' of Supplementary Table 1),run:Lestaurtinib_03252_R1,Plate:MR032",43.4 nM
same,potency estimated from few doses,"[1]; compound concentrations:100 nM and 1000 nM (sheet 'Lestaurtinib' of Supplementary Table 1),run:Lestaurtinib_03252_R2,Plate:MR032",30.6 nM
same,potency estimated from few doses,"[1]; compound concentrations:100 nM and 1000 nM (sheet 'Lestaurtinib' of Supplementary Table 1),run:Lestaurtinib_03260_R2,Plate:MR033",96.7 nM
same,potency estimated from few doses,"[1]; compound concentrations:100 nM and 1000 nM (sheet 'Lestaurtinib' of Supplementary Table 1),run:Lestaurtinib_03260_R3,Plate:MR033",91.2 nM
same,potency estimated from few doses,"[2]; compound concentrations:100 nM and 1000 nM (sheet 'Lestaurtinib' of Supplementary Table 1),run:Lestaurtinib_02339_R1,Plate:MR001",78.9 nM
same,potency estimated from few doses,"[2]; compound concentrations:100 nM and 1000 nM (sheet 'Lestaurtinib' of Supplementary Table 1),run:Lestaurtinib_02339_R3,Plate:MR001",48.8 nM
same,potency estimated from few doses,"[2]; compound concentrations:100 nM and 1000 nM (sheet 'Lestaurtinib' of Supplementary Table 1),run:Lestaurtinib_02364_R1,Plate:MR002",68.5 nM
same,potency estimated from few doses,"[2]; compound concentrations:100 nM and 1000 nM (sheet 'Lestaurtinib' of Supplementary Table 1),run:Lestaurtinib_02364_R2,Plate:MR002",68.1 nM
same,potency estimated from few doses,"[2]; compound concentrations:100 nM and 1000 nM (sheet 'Lestaurtinib' of Supplementary Table 1),run:Lestaurtinib_02364_R3,Plate:MR002",78.6 nM
same,potency estimated from few doses,"[2]; compound concentrations:100 nM and 1000 nM (sheet 'Lestaurtinib' of Supplementary Table 1),run:Lestaurtinib_02367_R1,Plate:MR003",62.7 nM
same,potency estimated from few doses,"[2]; compound concentrations:100 nM and 1000 nM (sheet 'Lestaurtinib' of Supplementary Table 1),run:Lestaurtinib_02367_R2,Plate:MR003",66.7 nM
same,potency estimated from few doses,"[2]; compound concentrations:100 nM and 1000 nM (sheet 'Lestaurtinib' of Supplementary Table 1),run:Lestaurtinib_02367_R3,Plate:MR003",78.8 nM
same,potency estimated from few doses,"[2]; compound concentrations:100 nM and 1000 nM (sheet 'Lestaurtinib' of Supplementary Table 1),run:Lestaurtinib_02381_R1,Plate:MR004",69.4 nM
same,potency estimated from few doses,"[2]; compound concentrations:100 nM and 1000 nM (sheet 'Lestaurtinib' of Supplementary Table 1),run:Lestaurtinib_02381_R2,Plate:MR004",64.6 nM
same,potency estimated from few doses,"[2]; compound concentrations:100 nM and 1000 nM (sheet 'Lestaurtinib' of Supplementary Table 1),run:Lestaurtinib_02407_R1,Plate:MR005",62.3 nM
same,potency estimated from few doses,"[2]; compound concentrations:100 nM and 1000 nM (sheet 'Lestaurtinib' of Supplementary Table 1),run:Lestaurtinib_02407_R2,Plate:MR005",71.9 nM
same,potency estimated from few doses,"[2]; compound concentrations:100 nM and 1000 nM (sheet 'Lestaurtinib' of Supplementary Table 1),run:Lestaurtinib_02407_R3,Plate:MR005",68.5 nM
same,potency estimated from few doses,"[2]; compound concentrations:100 nM and 1000 nM (sheet 'Lestaurtinib' of Supplementary Table 1),run:Lestaurtinib_02422_R1,Plate:MR006",72.4 nM
same,potency estimated from few doses,"[2]; compound concentrations:100 nM and 1000 nM (sheet 'Lestaurtinib' of Supplementary Table 1),run:Lestaurtinib_02422_R2,Plate:MR006",20.6 nM
same,potency estimated from few doses,"[2]; compound concentrations:100 nM and 1000 nM (sheet 'Lestaurtinib' of Supplementary Table 1),run:Lestaurtinib_02437_R2,Plate:MR007",55.6 nM
same,potency estimated from few doses,"[2]; compound concentrations:100 nM and 1000 nM (sheet 'Lestaurtinib' of Supplementary Table 1),run:Lestaurtinib_02437_R3,Plate:MR007",9.66 nM
same,potency estimated from few doses,"[2]; compound concentrations:100 nM and 1000 nM (sheet 'Lestaurtinib' of Supplementary Table 1),run:Lestaurtinib_02438_R3,Plate:MR008",74.8 nM
same,potency estimated from few doses,"[2]; compound concentrations:100 nM and 1000 nM (sheet 'Lestaurtinib' of Supplementary Table 1),run:Lestaurtinib_02443_R1,Plate:MR009",51.6 nM
same,potency estimated from few doses,"[2]; compound concentrations:100 nM and 1000 nM (sheet 'Lestaurtinib' of Supplementary Table 1),run:Lestaurtinib_02443_R2,Plate:MR009",62.7 nM
same,potency estimated from few doses,"[2]; compound concentrations:100 nM and 1000 nM (sheet 'Lestaurtinib' of Supplementary Table 1),run:Lestaurtinib_02443_R3,Plate:MR009",77.8 nM
same,potency estimated from few doses,"[2]; compound concentrations:100 nM and 1000 nM (sheet 'Lestaurtinib' of Supplementary Table 1),run:Lestaurtinib_02473_R1,Plate:MR010",78.4 nM
same,potency estimated from few doses,"[2]; compound concentrations:100 nM and 1000 nM (sheet 'Lestaurtinib' of Supplementary Table 1),run:Lestaurtinib_02473_R2,Plate:MR010",61 nM
same,potency estimated from few doses,"[2]; compound concentrations:100 nM and 1000 nM (sheet 'Lestaurtinib' of Supplementary Table 1),run:Lestaurtinib_02473_R3,Plate:MR010",35.7 nM
same,potency estimated from few doses,"[2]; compound concentrations:100 nM and 1000 nM (sheet 'Lestaurtinib' of Supplementary Table 1),run:Lestaurtinib_02482_R2,Plate:MR011",76.6 nM
same,potency estimated from few doses,"[2]; compound concentrations:100 nM and 1000 nM (sheet 'Lestaurtinib' of Supplementary Table 1),run:Lestaurtinib_02482_R3,Plate:MR011",65.6 nM
same,potency estimated from few doses,"[2]; compound concentrations:100 nM and 1000 nM (sheet 'Lestaurtinib' of Supplementary Table 1),run:Lestaurtinib_02487_R1,Plate:MR012",71.7 nM
same,potency estimated from few doses,"[2]; compound concentrations:100 nM and 1000 nM (sheet 'Lestaurtinib' of Supplementary Table 1),run:Lestaurtinib_02487_R2,Plate:MR012",66.6 nM
same,potency estimated from few doses,"[2]; compound concentrations:100 nM and 1000 nM (sheet 'Lestaurtinib' of Supplementary Table 1),run:Lestaurtinib_02487_R3,Plate:MR012",81.2 nM
